AHR activator: human AHR activation; AHR-responsive luciferase reporter cells, luminescence; 2.5% of 320,000 active; activation, % at 5 µM; P35869; in the data active = activation above about 47%;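 note: 0% = vehicle wells and 100% = reference agonist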
DAX1 inh-1: NR0B1 (DAX1) inhibition; 0.99% of 340,000 active; AID 504766; inhibition, % at 6.75 µM; P51843; HEK293 Gal4-DAX1 luciferase reporter, luminescence;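 active = inhibition above the mean over all tested compounds plus 3 SD, cut at about 4.2% in these data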;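 note: 0% = DAX1-transfected cells with DMSO and 100% = empty-vector control cells with DMSO; inhibition shows as a rise in luminescence from relieved DAX1 repression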
Target sequence (P51843 207-470 limits assumed): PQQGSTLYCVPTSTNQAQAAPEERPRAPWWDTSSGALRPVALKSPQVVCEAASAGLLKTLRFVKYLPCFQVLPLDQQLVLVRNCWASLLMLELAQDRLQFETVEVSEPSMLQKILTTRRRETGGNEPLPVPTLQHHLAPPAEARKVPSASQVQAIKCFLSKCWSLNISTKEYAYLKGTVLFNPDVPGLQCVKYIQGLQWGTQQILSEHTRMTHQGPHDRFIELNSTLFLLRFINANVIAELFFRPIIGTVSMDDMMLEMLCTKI
hcDAF-12 act: activators of H. contortus DAF-12 nuclear receptor | 1.4% of 370,000 active | activation, % at 6.8 µM | HEK293 hcDAF-12 lit1-tk-luc reporter, luminescence; 0% DMSO, 100% Δ7-dafachronic acid;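 active = activation above the mean of all tested compounds plus 3 SD, cut at about 5.5% in these data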;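 note: 100% = response to 3 µM Δ7-dafachronic acid high control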
hgDAF12 agonist: hgDAF-12 agonism, primary luciferase screen; HEK293 GAL4-hgDAF12 UAS-luciferase reporter, agonist luminescence; normalized to butyrate control; activation, % at 6.8 µM; 1.8% of 370,000 active; AID 687014;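 active = activation above a cutoff set at the mean of all screened compounds plus 3 SD, cut at about 10% in these data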;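 note: 0% = DMSO wells and 100% = sodium butyrate wells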
DAX1 inh-2: inhibitors of DAX1 repression of SF-1 activated StAR promoter; inhibition, % at 6.8 µM; HEK293T StAR-luciferase reporter, SF-1/DAX-1 repression relief; 1.1% of 370,000 active; AID 652010;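 active = inhibition above the mean over all tested compounds plus 3 SD, cut at about 3.6% in these data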;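 note: 0% = DAX-1 cells with DMSO and 100% = cells lacking DAX-1 with DMSO; higher inhibition means more luminescence from relief of DAX-1 repression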
ssDAF12 agonist: activates DAF-12 receptor from parasite S. stercoralis; HEK293 ssDAF-12/GRIP1 lit1-tk-luc reporter, luminescence; % of 3 µM dafachronic acid response; activation, % at 6.8 µM; 1% of 370,000 active; AID 652126;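 active = activation above the mean over all tested compounds plus 3 SD, cut at about 0.9% in these data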;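 note: 0% = DMSO-only wells and 100% = 3 µM delta7-dafachronic acid wells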
Starred values were filed as active, the others as inactive; x = not tested or not shown. An excerpt weighted towards active compounds, which were near 5.7% of everything screened.

SMILES	AHR activator	DAX1 inh-1	hcDAF-12 act	hgDAF12 agonist	DAX1 inh-2	ssDAF12 agonist
O=C(c1cnn2c(C(F)F)cc(-c3ccccc3)nc12)N1CCOCC1	-1.0	0.6	-0.6	0.4	-0.5	-1.5
O=C(N/N=C/c1ccc([N+](=O)[O-])cc1)c1[nH]ncc1Br	4.4	4.7*	0.2	8.8	1.9	0.1
O=C(O)c1cc([N+](=O)[O-])c(NCCC2=CCCCC2)c([N+](=O)[O-])c1	3.1	2.2	-0.6	5.5	0.7	-1.7
Cc1ccc([N+](=O)[O-])cc1NC(=S)NCCc1ccccc1	51.9*	0.0	-1.2	1.4	-3.5	-0.9
Cc1cc(C)cc(NC(=O)CSc2nccn2Cc2ccco2)c1	2.4	0.4	-1.5	0.0	-1.6	-1.0
COCCCNC(=S)NNC(=O)C1CC1c1ccc(C(C)(C)C)cc1 (centres undefined)	x	5.2*	-0.2	3.0	0.1	-2.0
CCOC(=O)/C=C(\C)Sc1cc(O)c2ccccc2c1O	x	-2.7	5.8*	-4.3	-1.2	0.8
Clc1ccc(-c2cn(-c3nc4ccccc4s3)nn2)cc1	x	x	5.7*	2.5	0.9	0.0
Cc1ccccc1Cn1ccc(NC(=O)c2cnn3c(C(F)(F)F)cc(-c4ccco4)nc23)n1	47.9*	-0.8	-1.0	2.6	-0.2	-0.9
CC/C(C)=N/N1C(=O)c2ccccc2NC1(C)CC (centres undefined)	3.9	6.2*	1.0	6.6	0.3	-1.3
COc1ccc(-c2csc(Nc3cc(C)ccn3)n2)cc1OC	-2.7	-0.9	-1.3	-1.1	-0.5	-2.1
CCOC(=O)[C@H]1[C@H]2COc3cc(OC)ccc3[C@@H]2N2C(=O)N(c3ccc(Cl)cc3)C(=O)[C@@]12C	2.1	2.1	x	x	x	x
C/C(CC(=O)Nc1ccc(Cl)cc1Cl)=N\NC(N)=S	2.6	-1.4	-0.9	-0.1	-1.8	-0.9
COC(=O)[C@]1(C)N[C@H](c2ccc(SC3CCCCC3)c(OC)c2)[C@@H]2C(=O)N(C)C(=O)[C@@H]21	1.7	-0.2	-1.0	1.8	-0.2	-1.4
O=C(CSc1cccc[n+]1[O-])Nc1c(Br)cc([N+](=O)[O-])cc1Br	10.9	-0.1	-2.0	-1.8	0.1	-1.4
COc1ccc(CNC(=O)[C@@H](NC(=O)C2CCN(C(=O)[C@@H](N)CCSC)CC2)C(C)C)cc1	-1.0	5.9*	-0.8	-2.5	0.2	-1.0
Cc1ccc(NC(=O)c2cc(-c3ccccc3)nn2-c2ccccc2)cc1	15.4	-2.2	-1.2	-2.1	-1.2	-2.3
COc1cc(/C=N\NC(=O)c2cccnc2)ccc1OC(=O)c1ccccc1Cl	13.9	-0.8	2.4	-1.2	-0.5	-0.4
O=C(O)c1ccc(/C=N/Nc2ccc(C(F)(F)F)cn2)cc1	x	1.3	6.0*	18.6*	4.2*	3.4*
CCCc1nc2nc(C)c(NS(=O)(=O)c3ccc(CC(C)C)cc3)c(=O)n2[nH]1	2.9	4.3*	0.4	1.7	0.0	-1.2
CN(C)C(=S)SCC(=O)NC(=O)NC(C)(C)C	2.8	1.4	0.6	-0.1	-0.3	-0.2
COc1ccc(S[C@]2(C(=O)N3CCCC3)CC(=O)N[C@@H]2c2ccc(OC)cc2)cc1	x	x	-2.4	-1.9	-1.1	-1.4
COCc1cc(=O)n2c([nH]c3ccccc32)c1C#N	19.0	-0.3	-0.3	3.2	-0.5	1.2*
CCCCn1c(N)c(N(CC)C(=O)C(c2ccccc2)c2ccccc2)c(=O)[nH]c1=O	3.2	4.9*	0.9	-3.9	0.8	-1.4
CCOC(=O)C1=C(C(=O)OCC)C2N(Cc3ccc(C#N)cc3)c3ccccc3[C@@]23C[C@@H](C(=O)OC)N(S(=O)(=O)c2c(C)noc2C)C3=N1 (some centres undefined)	x	x	-0.9	0.1	-0.9	-1.1
SMILES	AHR activator	DAX1 inh-1	hcDAF-12 act	hgDAF12 agonist	DAX1 inh-2	ssDAF12 agonist
O=C(c1ccccc1)c1cnc(-c2ccc(Cl)cc2)s1	-0.8	5.0*	1.5	12.3*	2.4	-0.1
COc1cc(/C=C/C(=O)OC(C)C(=O)NC2CCCCC2C)cc(Cl)c1OC (centres undefined)	1.0	6.9*	-0.6	-1.2	0.2	-1.1
NC(=O)CSCc1nc2ccccc2s1	10.4	-0.1	6.0*	1.6	0.5	0.5
O=c1c2c(nc3c(-c4ccc(Cl)cc4)c[nH]n13)CCCC2	66.7*	-2.0	-1.9	-1.5	0.1	-1.1
CC(Oc1ccc2ccc(=O)oc2c1)C(=O)NCC1CCC(C(=O)O)CC1 (centres undefined)	-1.2	4.7*	-0.7	-2.3	1.2	-0.1
CC(c1c[nH]c2ccccc12)c1cn(C)c2ccccc12 (centres undefined)	x	x	2.1	2.1	-1.4	-0.5
O=[N+]([O-])c1ccc(Nc2ccc(F)cc2)nc1	-0.9	-0.9	-2.1	1.3	-0.4	-1.7
COc1ccc(Cc2nnc(SCC(=O)Nc3nc(C)cs3)o2)cc1	-0.4	0.5	-1.5	-0.5	0.3	1.0*
CC(=O)Nc1nnc(-c2ccc3c(c2)CCCC3)o1	58.7*	1.5	2.2	10.9*	3.8*	0.5
Cc1cccc(C2Nc3cccc4cccc(c34)N2)c1	27.4	0.7	5.7*	-1.0	-0.3	1.2*
C[C@H](CO)N1C[C@H](C)[C@H](CN(C)C(=O)Cc2ccncc2)Oc2ncc(Br)cc2C1=O	x	0.9	-1.6	-4.1	3.8*	-1.5
Cc1ccc(S(=O)(=O)N(C)C)cc1NC(=O)Cn1c(CN2CCOCC2)nc2ccccc2c1=O	0.6	0.9	-1.7	0.1	0.3	-1.1
COc1ccccc1NC(=O)c1cc([N+](=O)[O-])ccc1N1CCOCC1	59.7*	-0.1	2.1	2.7	0.7	0.8
COC(=O)c1ccccc1NC(=O)c1cc2sccc2n1C	65.3*	0.3	0.9	2.4	-0.8	-0.9
CCOC(=O)Cc1csc(-n2sc3ccccc3c2=O)n1	14.8	1.8	6.3*	1.3	0.2	0.2
O=C(CN1CCN(C(=O)c2ccc(-c3nc4ccccc4s3)o2)CC1)Nc1ccc(F)cc1	19.9	-1.1	0.7	2.5	-4.6	-1.4
CCCCCCSc1ccc([C@@H]2[C@@H]3C(=O)N(C)C(=O)[C@@H]3[C@]3(C(=O)OC)CCCCN23)cc1	-0.7	1.7	-1.6	-0.3	0.8	-1.3
O=C(CNc1ccccc1)N/N=C/c1ccc2c(c1)OCCO2	9.3	0.0	1.1	3.2	-0.1	-1.1
Cc1ccc(NC(=S)NNC(=O)c2cccc([N+](=O)[O-])c2)cc1Cl	24.2	2.5	0.8	1.2	1.0	-1.4
CC(C)=C(C#N)c1nc2ccccc2s1	14.7	5.4*	2.5	3.5	0.8	-0.2
S=c1[nH]nc(-c2ccc3ccccc3n2)n1-c1cc(Cl)cc(Cl)c1	13.3	-0.1	0.6	0.0	-0.2	-1.4
S=C1N(c2ccccc2)C(c2ccc(Br)cc2)N2CCCN12 (centres undefined)	-0.8	-0.1	-2.0	1.2	-0.4	-1.0
